The source of these data is the supplement of paper PMC11417369.

± gives the standard deviation of the averaged measurements. Over roughly 25,000 sequences, “ln(normalized median fluorescence intensity)” has its median near 10; the highest 2% begin near 12. For the sample, the highest values were picked, then their nearest neighbours and some sequences at random.

For this assay, the system named is PfAP2-G AP2 domain (GST-tagged). The assay is described as follows: gcPBM binding intensity (ln(normalized median fluorescence intensity)); higher = stronger DNA binding. Put shortly:
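GST-tagged P. falciparum DNA-binding domains, expressed in E. coli (about 25 μg on average), were applied for 1 h to an Agilent 4 × 180k array of primer-extended double-stranded 36-bp intergenic genomic probes plus negative controls. The binding buffer was 1× PBS with 1% milk, 0.2 mg/ml BSA, 0.5% salmon testes DNA and 0.03% Triton X-100. Bound protein was detected with Alexa488 anti-GST antibody and scanned at 488 nm. Binding intensity is the highest Masliner-normalised natural-log median intensity across replicate spots of either probe orientation.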
With “AATATTTTGATGTGTACACATTAATACAGTTTTACA [CACACA_site5711]”, the “gcPBM binding intensity (ln)” value was determined as 11.7 ± 0.91.

Take “TTTATTATTTTTAGGAGTACACAAAATAAAACAAAT [XGTACX_site8841]”: the “gcPBM binding intensity (ln)” value came out at 11.6 ± 1.

As to “GTATATTTTTAAAGGTGTACTTTTTTTTTTTTTTTT [XGTACX_site721]”, the “gcPBM binding intensity (ln)” value amounted to 11.8 ± 1.1.

“GGTAGTTATTATCTCCGTACTTATAAAGAAAAAAGG [XGTACX_site4674]”: the “gcPBM binding intensity (ln)” value turned out to be 10.9 ± 0.63.

Turning to “TATGTATGCCTGTTTTGTACTTAAGAAAATGTTGCT [XGTACX_site8443]”, the “gcPBM binding intensity (ln)” value came out at 11 ± 0.57.

For “AACTTTATACTTTTTTGTACTTAACCCTTACATTTT [XGTACX_site5798]”, the “gcPBM binding intensity (ln)” value came out at 11.1 ± 0.38.

With “TTAAAGCTTGCATATACACACATACATAAATTCATA [CACACA_site7208]”, the “gcPBM binding intensity (ln)” value is 10 ± 0.18.

As to “ATATATTTATATAGGTGTACATATTTTGCTATTCAA [XGTACX_site5199]”, the “gcPBM binding intensity (ln)” value was 11.6 ± 0.77.

In the case of “TATGTAACAAAAAAAAGTACACATATATATAGTGTA [XGTACX_site7772]”, the “gcPBM binding intensity (ln)” value was 11.6 ± 0.85.

For the sequence “ATAAATCATAAGGAGAGTACATAAATAAAATAATCA [XGTACX_site8825]”, the “gcPBM binding intensity (ln)” value is 11.2 ± 0.71.

Consider “AATGGAAAAATAGGCACACACACATAAATACAGATA [CACACA_site4844]”, for which the “gcPBM binding intensity (ln)” value was determined as 10.3 ± 0.18.

With “AAATAAAATTTTATGTGTACGCAAAAAGTTGTAAGC [XGTACX_site8911]”, the “gcPBM binding intensity (ln)” value was 11.9 ± 1.3.

“AATAAATATATGTACACACACAAATATATACATATC [CACACA_site1903]”: the “gcPBM binding intensity (ln)” value came out at 11.3 ± 0.63.

Consider “CAAACAAACGGACACACACACACACCCAAAAATGAT [CACACA_site5363]”, for which the “gcPBM binding intensity (ln)” value was found to be 11.2 ± 0.69.

With “TATATTAACAAAATGGTGCAATAATTTCTATATTAT [GTGCAC_site9857]”, the “gcPBM binding intensity (ln)” value was found to be 10.1 ± 0.22.

Turning to “TGTAATATGAAATGTGTACACACGCACCCACAAAAA [CACACA_site8948]”, the “gcPBM binding intensity (ln)” value came out at 11.6 ± 1.

As for “TACTTTTCATCTTCTTAACACACAAAAAAAAAAAAA [CACACA_site9290]”, the “gcPBM binding intensity (ln)” value stood at 10.1 ± 0.52.

Regarding “AAGGGGAAAAAAAAAAGTACACAAACATAGGATAAT [XGTACX_site377]”, the “gcPBM binding intensity (ln)” value turned out to be 11.7 ± 1.

As for “TATTATAATATTTATACACACATAATTTTGATAAAT [CACACA_site583]”, the “gcPBM binding intensity (ln)” value stood at 9.95 ± 0.16.

Take “TAAAAATGATCAAAGGGTACAGTATTAATTAAAAAA [XGTACX_site1079]”: the “gcPBM binding intensity (ln)” value was 11.3 ± 0.93.

Turning to “TTTTCTCTAAAAAGGTGTACAACTAATAATGCACTG [XGTACX_site6074]”, the “gcPBM binding intensity (ln)” value was found to be 11.7 ± 0.83.

Take “CACAAAAGTAAGCACGCACACACAACATGAAATAAA [CACACA_site7938]”: the “gcPBM binding intensity (ln)” value was determined as 10.4 ± 0.18.

“TTATATATTTATAAATGTACATATAATTTTTTTATA [XGTACX_site4696]”: the “gcPBM binding intensity (ln)” value is 11.1 ± 0.67.

Consider “AGTTTGATTTTTTCTTATAATATATTATTATATATT [CACACA_negctrl_site376]”, for which the “gcPBM binding intensity (ln)” value is 9.975 ± 0.021.

Turning to “TGTAAATATAAATGTAATAAATATGTAAAAATAAAT [XGTACX_negctrl_site171]”, the “gcPBM binding intensity (ln)” value stood at 9.79 ± 0.13.

“AAAAATATAATATAATGTACACATAAACAAAAAAAA [XGTACX_site3658]”: the “gcPBM binding intensity (ln)” value worked out at 11.4 ± 0.84.

For the sequence “TAATTTTCATAATTTTGTACTTAACGTTTTACCTTG [XGTACX_site8048]”, the “gcPBM binding intensity (ln)” value was found to be 10.9 ± 0.5.

For “ATATTTATACATAAATGTACTTTTATATATTTAATA [XGTACX_site3020]”, the “gcPBM binding intensity (ln)” value was 11.1 ± 0.8.

“TACATATACATATACACACACACACCCAAATAAATA [CACACA_site1344]”: the “gcPBM binding intensity (ln)” value turned out to be 10.3 ± 0.35.

As to “TGAAATTTTTATACATGTACAAAATTAAATATAACA [XGTACX_site7324]”, the “gcPBM binding intensity (ln)” value was determined as 10.8 ± 0.49.

In the case of “ATTTTTCTAAAATACTGTACAAAGGTGCATAAAAAG [XGTACX_site4425]”, the “gcPBM binding intensity (ln)” value worked out at 11 ± 0.64.

Consider “ATATTTTTTTTTTCGTGTACGCATAAATATATCTAA [XGTACX_site3360]”, for which the “gcPBM binding intensity (ln)” value was found to be 11.6 ± 0.95.

In the case of “AATTTATTTTTTTAATGTACATATGGTATAAATATA [XGTACX_site8012]”, the “gcPBM binding intensity (ln)” value turned out to be 11.3 ± 0.79.

“TTTTTTTAAAATATGAGTACATAATATTGTAAAAAT [XGTACX_site6536]”: the “gcPBM binding intensity (ln)” value turned out to be 11.4 ± 0.9.

Consider “TTAATATTTTGATGTGTACACATTAAAATAGTTTTA [CACACA_site5712]”, for which the “gcPBM binding intensity (ln)” value stood at 11.8 ± 0.89.

On to “TGTGTCAAATAATTAATGTCATATATATTTTGTATA [CACACA_negctrl_site1479]”, for which the “gcPBM binding intensity (ln)” value stood at 9.675 ± 0.078.

On to “AATATATATATGTGTACACATCCAAAATAGGCATAC [CACACA_site5705]”, for which the “gcPBM binding intensity (ln)” value was determined as 11.7 ± 1.1.

“AATATAAAAAAAAAATGTACATATTATATATATATA [XGTACX_site5113]”: the “gcPBM binding intensity (ln)” value amounted to 11.1 ± 0.72.

“AAAAAAAAAAAAACAAGTACAAAGGATAGAAAAAAA [XGTACX_site4133]”: the “gcPBM binding intensity (ln)” value was 11.2 ± 0.71.

Regarding “GATGATGTTTATTTGTGTACATATTAATACTTAATA [XGTACX_site1902]”, the “gcPBM binding intensity (ln)” value was found to be 11.4 ± 0.82.

Take “AAAAGAACAATGAAGTGTACTAATAATTATTTATGT [XGTACX_site6649]”: the “gcPBM binding intensity (ln)” value stood at 11.3 ± 0.79.

Regarding “CAGGCGTGAAATATACGTACACACATTATTTATATT [XGTACX_site5337]”, the “gcPBM binding intensity (ln)” value stood at 11.8 ± 0.94.

For the sequence “TTTCATAACAAAAAAGTGCAAAATAGCACGAACATT [GTGCAC_site9703]”, the “gcPBM binding intensity (ln)” value worked out at 10.3 ± 0.16.

On to “TTTTTCATAAAAAAATAAAAAAAATTAACATAGAAA [XGTACX_negctrl_site11]”, for which the “gcPBM binding intensity (ln)” value amounted to 9.95 ± 0.26.

As for “ATAATCTGACAAATGTGTACACATATATATATATAT [XGTACX_site2379]”, the “gcPBM binding intensity (ln)” value came out at 11.6 ± 0.97.

For the sequence “GGGGGTAGGGGAAGAAGTACAATGATCACTACAGTA [XGTACX_site1169]”, the “gcPBM binding intensity (ln)” value was found to be 11.9 ± 1.3.

“CATATGTAGGGAACAATATAATATGCTTTGAATATG [GTGCAC_negctrl_site524]”: the “gcPBM binding intensity (ln)” value came to 10.2 ± 0.14.

“TTTATTTATTTTTAACGTACGCACACATATAAATAT [XGTACX_site4042]”: the “gcPBM binding intensity (ln)” value amounted to 11.4 ± 0.72.

As to “TAATATGAAAAGTGTACACACGCACAGACAAAAAAA [CACACA_site5594]”, the “gcPBM binding intensity (ln)” value was determined as 11.6 ± 0.95.

Turning to “TATTTTTTTTTTTTTTTTTTTACCTTTCCACTCAAA [CACACA_negctrl_site1454]”, the “gcPBM binding intensity (ln)” value came to 9.84 ± 0.34.

In the case of “TTATAAAACACAAAATGTACAAAAAATTATAATTAA [XGTACX_site6859]”, the “gcPBM binding intensity (ln)” value was found to be 10.7 ± 0.33.

Regarding “AGGCGTGAAATATACGTACACACATTATTTATATTT [CACACA_site2558]”, the “gcPBM binding intensity (ln)” value was found to be 11.6 ± 1.

With “AATGTGTACGCACGCACACACAAAAAAATATATATA [CACACA_site2913]”, the “gcPBM binding intensity (ln)” value is 11.6 ± 1.2.

With “GATAAAATATGTTGCCGTACATATTCATATACTTAA [XGTACX_site4776]”, the “gcPBM binding intensity (ln)” value is 11 ± 0.62.

As for “TTAAAAATGATTGAATGTACAGATTAATATAATTTT [XGTACX_site7394]”, the “gcPBM binding intensity (ln)” value was determined as 10.7 ± 0.28.

Turning to “AAAAGAAAAGAGAGGAGTACAAAATATAATTATCTA [XGTACX_site5172]”, the “gcPBM binding intensity (ln)” value worked out at 11.3 ± 0.76.

Regarding “TTATTTTTAACGTACGCACACATATAAATATATTTA [CACACA_site1976]”, the “gcPBM binding intensity (ln)” value came to 11.5 ± 0.97.

As to “CATATTAGGACAAAGTGTACATATATATATATATAT [XGTACX_site1172]”, the “gcPBM binding intensity (ln)” value is 11.4 ± 0.86.

Regarding “AAAAAATGCGACATGTGTACACATATATATATATAT [XGTACX_site1679]”, the “gcPBM binding intensity (ln)” value is 11.8 ± 0.99.

“GGAAGATGAAAAATAAAGCATGTGCTGTACAAACGA [CACACA_negctrl_site1625]”: the “gcPBM binding intensity (ln)” value was 10.8 ± 0.37.

As to “TATTTATACATACGTACACACAAATATTAAAATATA [CACACA_site7004]”, the “gcPBM binding intensity (ln)” value was 11.5 ± 0.96.
